Experimental data as given in PubChem BioAssay (EPA / NIEHS).
Results filed as inconclusive are left out. Active and inactive are the calls of the source. How the source made its calls: active means hit-call score of the fitted dose curve at least 0.9, where 1 is the maximum; inconclusive means response in the unintended direction; inactive means score below 0.9.

Each molecule was assayed against sheep Cyclooxygenase-1 (Cox1), PTGS1 (gene 443551) (UniProt P05979) (assay: NVS_ENZ_oCOX1: NovaScreen (NVS) Enzymatic Assay for sheep Cyclooxygenase-1 (Cox1) (AID 2283239);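 further: actives reduce cyclooxygenase activity so potencies are for inhibitors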).
sheep Cyclooxygenase-1 (Cox1), PTGS1 (gene 443551), sequence (P05979 whole entry, looked up): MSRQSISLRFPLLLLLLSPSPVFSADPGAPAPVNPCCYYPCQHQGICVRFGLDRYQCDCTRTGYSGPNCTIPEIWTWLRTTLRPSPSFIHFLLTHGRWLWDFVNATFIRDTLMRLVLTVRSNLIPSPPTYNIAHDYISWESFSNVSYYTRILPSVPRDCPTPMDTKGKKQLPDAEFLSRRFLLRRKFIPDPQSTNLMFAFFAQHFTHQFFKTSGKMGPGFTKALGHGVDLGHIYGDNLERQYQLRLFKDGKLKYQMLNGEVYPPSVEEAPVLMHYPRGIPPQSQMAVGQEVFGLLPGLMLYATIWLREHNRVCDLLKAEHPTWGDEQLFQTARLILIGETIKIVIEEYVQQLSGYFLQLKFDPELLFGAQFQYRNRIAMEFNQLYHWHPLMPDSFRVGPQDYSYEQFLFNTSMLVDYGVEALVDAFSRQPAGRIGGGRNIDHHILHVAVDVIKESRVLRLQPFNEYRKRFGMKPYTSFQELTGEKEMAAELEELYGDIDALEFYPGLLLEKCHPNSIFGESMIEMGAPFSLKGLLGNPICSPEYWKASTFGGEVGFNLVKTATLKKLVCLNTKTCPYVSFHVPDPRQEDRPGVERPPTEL
Description: NVS_ENZ_oCOX1 is a biochemical, single-readout assay that uses extracted gene-proteins from Ovine seminal vesicles in a tissue-based cell-free assay. Measurements were taken 0.66 hour after chemical dosing in a 96-well plate.NVS_ENZ_oCOX1 is one of one assay component(s) measured or calculated from the NVS_ENZ_oCOX1 assay. It is designed to make measurements of enzyme activity, a form of enzyme reporter, as detected with absorbance signals by Colorimetric technology.Data from the assay component NVS_ENZ_oCOX1 was analyzed into 1 assay endpoint. This assay endpoint, NVS_ENZ_oCOX1, was analyzed in the positive analysis fitting direction relative to DMSO as the negative control and baseline of activity. Using a type of enzyme reporter, loss-of-signal activity can be used to understand changes in the enzymatic activity as they relate to the gene PTGS1. Furthermore, this assay endpoint can be referred to as a primary readout, because this assay has produced multiple assay endpoints where this one serves a enzymatic activity function. To generalize the intended target to other relatable targets, this assay endpoint is annotated to the oxidoreductase intended target family, where the subfamily is cyclooxygenase.
Binding assays used specific radioligands (tritiated, iodinated) with non-radioactive competitive displacement ligands in agonist or antagonist protocols (as indicated) and various reference compounds and inhibitors to titrate specific binding to receptors and transporters. Most enzyme assays (CYPs, kinases, phosphatases, proteases, HDACs) used recombinant protein and specific substrates (fluorescence mostly, some colorimetric and radioactive) and inhibitors, followed by a biochemical separation of substrate and product. All assays for the biochemical HTS were initially run in duplicate at a single concentration (10 uM for CYP450 assays and 25 uM for all others). […] Each assay was run with positive and negative controls, and concurrent controls on every plate. The follow-up (secondary) screen tested active chemical-pairs in concentration series, as well as a few additional assays not tested in the primary screen, some selected negative inactives, and several cases re-run in the concentration series for confirmatory purposes.

Compound	outcome	AC50
Clc1ccc(C2(Cn3cncn3)CC(Br)CO2)c(Cl)c1 (stereo not given)	inactive	
CCCCCCCCCl		0.0723 µM (active)
ClCCBr	inactive	
CCOC(=O)Nc1cccc(OC(=O)Nc2ccccc2)c1		8.56 µM (active)
Nc1cccc2ccccc12		13.6 µM (active)
O=C(O)C(F)(F)C(F)(F)C(F)(F)C(F)(F)C(F)(F)C(F)(F)C(F)(F)C(F)(F)C(F)(F)C(F)(F)F	inactive	
CC12CC1(C)C(=O)N(c1cc(Cl)cc(Cl)c1)C2=O (stereo not given)	inactive	
CC(=O)C(Cl)C(=O)N(C)C (stereo not given)	inactive	
Oc1ccc(-c2ccccc2)cc1	inactive	
COC(=O)Cc1ccccc1	inactive	
CC(C)(C)c1cc(O)ccc1O		11 µM (active)
Nc1ccc(-c2ccc(N)c(Cl)c2)cc1Cl		1.64 µM (active)
Cl/C=C\C[N+]12CN3CN(CN(C3)C1)C2		5.46 µM (active)
COc1cc(OC)nc(NC(=O)NS(=O)(=O)c2ncccc2C(=O)N(C)C)n1		7.06 µM (active)
ClC(Cl)=C(Cl)C(Cl)=C(Cl)Cl	inactive	
OCc1ccco1		6.01 µM (active)
O=[N+]([O-])c1ccc2c3c(cccc13)CC2		18.9 µM (active)
CCOC(=O)/C=C(C)/C=C/C[C@@H](C)CCCC(C)C		31.3 µM (active)
CCN1CCC2(CC1)COc1cc3c(cc12)N(C(=O)c1ccc(-c2ccc(-c4nnc(C)o4)cc2C)cc1)CC3		4.68 µM (active)
CC(C)(OO)c1ccccc1		2.76 µM (active)
